UBC9 SUMO inh: blocks human SUMOylation mediated by UBC9 | P63279 | HTRF SUMOylation assay, SAE1/SAE2 + UBC9, in vitro | inhibition, % at 35 µM | 290,000 compounds, 0.36% hits | AID 2006; in the data active means inhibition above about 50%, passing the limit was not always enough; inconclusive means no clear call, values can overlap the other calls
Target sequence (P63279 whole entry, looked up): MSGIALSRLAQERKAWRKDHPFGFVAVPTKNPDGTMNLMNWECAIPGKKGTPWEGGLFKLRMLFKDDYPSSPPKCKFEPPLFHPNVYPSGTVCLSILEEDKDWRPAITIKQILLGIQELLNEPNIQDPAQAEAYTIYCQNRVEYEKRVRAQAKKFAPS
PHOSPHO1 inh: PHOSPHO1 (human) inhibition | Q8TCT1 | recombinant PHOSPHO1, absorbance phosphatase assay | inhibition, % at 13.3 µM | 290,000 compounds, 1.1% hits; in the data active means inhibition above about 60%
Target sequence (Q8TCT1 whole entry, looked up): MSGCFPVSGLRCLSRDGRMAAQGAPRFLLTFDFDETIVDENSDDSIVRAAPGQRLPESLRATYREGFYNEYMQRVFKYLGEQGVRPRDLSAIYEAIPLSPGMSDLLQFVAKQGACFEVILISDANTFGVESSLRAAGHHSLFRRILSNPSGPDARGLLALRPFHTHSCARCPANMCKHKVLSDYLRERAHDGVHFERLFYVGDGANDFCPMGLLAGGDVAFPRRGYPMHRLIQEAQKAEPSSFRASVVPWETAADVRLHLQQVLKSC
HDAC3 inhib: blocks human histone deacetylase 3 | 320,000 compounds, 0.15% hits | inhibition, % at 8.3 µM | recombinant HDAC3, fluorogenic peptide/trypsin coupled, fluorescence; in the data active means inhibition above about 26%, passing the limit was not always enough; inconclusive means no clear call, values can overlap the other calls
G6PDH counter: counter-screen for G6PDH assay hits: L. mesenteroides G6PDH inhibition | Purified L. mesenteroides G6PDH, diaphorase/resazurin coupled fluorescence, 45 min | inhibition, % at 5 µM | 200,000 compounds, 0.12% hits; in the data active means inhibition above about 50%
p97 ATPase inh: inhibitors of human p97 ATPase | recombinant p97 ATPase, Kinase-Glo ATP luminescence, 3 h | inhibition, % at 8 µM | 220,000 compounds, 0.42% hits | AID 1481; in the data active means inhibition above about 15%
PfM18AAP inh: blocks P. falciparum M18 aspartyl aminopeptidase | recombinant PfM18AAP, H-Glu-NHMec fluorogenic cleavage | inhibition, % at 7.35 µM | 290,000 compounds, 1.2% hits;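 active means inhibition above the campaign mean inhibition over all tested compounds plus 3 SD, cut at about 28% in these data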
Each line names hits and unclear results; the compound was inactive in the other large screens. Sampled rows, rich in hits. Any-hit rate of the full collection: about 2.5%.

CC1(C)CC(=O)C2=C(C1)Nc1[nH]c(=S)[nH]c(=O)c1C2c1ccccc1 (configuration not stated)	PHOSPHO1 inh 96.3
Oc1ccc(O)c2c1C1c3ccccc3C2c2ccccc21	PfM18AAP inh 81 (no result: G6PDH counter, p97 ATPase inh)
O=C(c1ncc[nH]1)c1cccs1	none (no result: G6PDH counter)
COc1cc(NC(C)CCCN)c2ncccc2c1 (configuration not stated)	none (no result: UBC9 SUMO inh, PHOSPHO1 inh, G6PDH counter, p97 ATPase inh, PfM18AAP inh)
COCCn1nnnc1CN(CCc1ccccc1)Cc1cc2cc(OC)ccc2[nH]c1=O	none (no result: UBC9 SUMO inh, PHOSPHO1 inh, G6PDH counter)
CCCCNc1cc(NC(C)=O)cc2cc(OC)c(OC)cc12	PfM18AAP inh 28
CCCN(C(=O)CSc1ncnc2sccc12)c1c(N)n(Cc2ccccc2)c(=O)[nH]c1=O	none (no result: UBC9 SUMO inh, PHOSPHO1 inh, G6PDH counter, p97 ATPase inh, PfM18AAP inh)
CCOC(=O)/C(C#N)=C1\CCCN1CC(N)=S	PfM18AAP inh 31
O=c1oc(-c2cccnc2)nc2ccccc12	HDAC3 inhib inconclusive
COc1ccc(Cc2nnc(NC(=O)c3ccccc3F)s2)cc1OC	UBC9 SUMO inh 92.6 (no result: G6PDH counter, p97 ATPase inh)
CC(C)=C[C@H]1C[C@H](C)[C@H]2CC[C@H](C)c3c(O[C@@H]4OC[C@@H](O)[C@H](O)C4O)c(O)c(C)c1c32 (some centres not stated)	none (no result: UBC9 SUMO inh, PHOSPHO1 inh, G6PDH counter, p97 ATPase inh, PfM18AAP inh)
Cn1nccc1C(=O)N1CCCC(N2CCN(Cc3ccc4c(c3)OCO4)CC2)C1 (configuration not stated)	PHOSPHO1 inh 61.0 (no result: G6PDH counter, p97 ATPase inh)
CC(=O)NS(=O)(=O)c1ccc(NC(=O)[C@@H]2CCCN2S(=O)(=O)c2ccc(Cl)cc2)cc1	none (no result: UBC9 SUMO inh, PHOSPHO1 inh, G6PDH counter, p97 ATPase inh, PfM18AAP inh)
O=C(Cc1ccccc1)NCC(=O)Nc1cccc(Cl)c1	none (no result: G6PDH counter, p97 ATPase inh)
CCOC(=O)C(=NC(C)CC)NNc1cccc(C(F)(F)F)c1 (configuration not stated)	HDAC3 inhib inconclusive
COC(=O)[C@@H](NC(=O)c1ccc(OC2CCN(Cc3ccccn3)CC2)cc1)C(C)C	PHOSPHO1 inh 60.1
O=c1[nH]c2cc3c(cc2cc1CN(Cc1ccccc1)Cc1nnnn1Cc1ccco1)OCCO3	PfM18AAP inh 30 (no result: HDAC3 inhib)
COc1cc(CN2CCN(Cc3ccc(SC)cc3)CC2)cc(OC)c1O	G6PDH counter 57.7
COc1cc(C(=O)NCc2nnc(SCC(=O)Nc3cc(C)on3)o2)cc(OC)c1OC	none
CC(C)C(=O)Nc1ccc(-c2nc3ccccc3c(=O)o2)cc1	HDAC3 inhib 56
Cc1nn(-c2ccccc2)c(Cl)c1/C=C1\SC(=S)NC1=O	PHOSPHO1 inh 64
CC(C)(C)CC(=O)NCc1cccs1	PHOSPHO1 inh 60.0
N#C/C(=C\c1ccc(OCc2ccc(Cl)cc2)cc1)C(=O)Nc1cccc(C(=O)O)c1	UBC9 SUMO inh 54 (no result: G6PDH counter, p97 ATPase inh)
O=C(CCN1CCN(Cc2ccccc2)CC1)NNC(=O)Nc1cccc(C(F)(F)F)c1	none (no result: G6PDH counter, p97 ATPase inh)
Cc1ccc(CNC(=O)Cn2nnc(C(=O)Nc3cc(C)ccc3C)c2N)cc1	none (no result: G6PDH counter, p97 ATPase inh)
CC(C(=O)Nc1ccc2c(c1)OCO2)N1CCC(N2CCCCC2)CC1 (configuration not stated)	none (no result: UBC9 SUMO inh, PHOSPHO1 inh, G6PDH counter, p97 ATPase inh, PfM18AAP inh)
CCOC(=O)C1(C)NC(c2cccc(C)c2)C2C(=O)N(c3ccccc3)C(=O)C21 (configuration not stated)	none (no result: PHOSPHO1 inh, G6PDH counter, p97 ATPase inh)
COc1cc(C(=O)NCc2nnc(SCC(=O)Nc3nc4ccccc4s3)o2)cc(OC)c1OC	PfM18AAP inh 31
Cc1ccc(C(=O)n2nc(-c3ccccc3)nc2NCc2ccco2)cc1	none
CCCCN(C(=O)C(C)Oc1ccc(Br)cc1)c1c(N)n(Cc2ccccc2)c(=O)[nH]c1=O (configuration not stated)	none (no result: G6PDH counter, p97 ATPase inh)
O=C(Cn1c(C(F)(F)F)nc2ccccc21)NCCN1CCCC1	none
CC(C)NC(=S)Nc1c(N)[nH]c(=O)[nH]c1=O	none (no result: G6PDH counter)
COc1ccc2oc(=O)c(C(=O)NCC3CCCO3)cc2c1 (configuration not stated)	UBC9 SUMO inh 52
CC1CCCCC1NC(=O)COC(=O)c1c2c(nc3ccccc13)/C(=C/c1ccco1)CC2 (configuration not stated)	UBC9 SUMO inh 65
Cc1ccc2oc(C(=O)NCCCN3CCOCC3)c(C)c2c1	none (no result: G6PDH counter, p97 ATPase inh)
Cc1cc(C(=O)CSc2nnnn2-c2ccccc2)c(C)n1CCc1ccccc1	PHOSPHO1 inh 83.7
CCCNC(=O)CN1C(=O)COc2ccc(S(=O)(=O)N3CCCCCC3)cc21	none (no result: HDAC3 inhib, G6PDH counter, p97 ATPase inh)
CCCC(=O)n1nc(-c2ccco2)nc1N	HDAC3 inhib 40.3
FC(F)Sc1ccc(N=C2NN=C(c3ccc4c(c3)OCCO4)CS2)cc1	PHOSPHO1 inh 64, HDAC3 inhib inconclusive
CCOCc1cnc(C)nc1NCC(=O)c1c(C)[nH]c2ccc(OC)cc12	PHOSPHO1 inh 63.7
O=C(N/N=C/c1ccncc1)c1cc2ccccc2cc1O	PHOSPHO1 inh 61 (no result: G6PDH counter, p97 ATPase inh)
O=C(NNC(=O)C1CC=CCC1)c1ccccc1Cl (configuration not stated)	none (no result: G6PDH counter, p97 ATPase inh)

High-throughput results deposited in PubChem BioAssay by several laboratories.
